The list is not random: actives were taken first. Their share in the collection is about 9.3%.
ELG1 repair inh – ELG1-dependent DNA repair inhibition; HEK293T ELG1-luciferase reporter, luminescence, 16 h; DNA damage induced by 5-fluorouridine; AID 504467; hit rate 2.3% among 330,000; Potency, µM (top dose mostly 46.1 µM), actives largely listed as inhibitors; further: nearly all actives have a fitted effect of over 55% in size
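Reporter activity after DNA damage by 5-fluorouridine is monitored. Compound-treated cells incubate 16 hr at 37 °C, then ONE-Glo is added for 30 min before luminescence reading.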
NPC1 promoter act – NPC1 promoter activation; Potency, µM (titrated, usually from 9.22 µM), hits mostly activators; AID 485313; Huh7 NPC1 promoter luciferase reporter, 24 h; hit rate 2.4% among 320,000; further: nearly all actives have a fitted effect of over 60% in size
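Huh7 reporter cells (NPC1 promoter driving luciferase) are dosed with compound for 24 h at 37 °C, 5% CO2; luciferase detection reagent is then added and luminescence measured after 10 min at ambient temperature.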
SMN2 splice up – enhancers of SMN2 splice variant expression; HEK293 SMN2-luciferase splicing reporter, luminescence, 30-36 h; Potency, µM (series often up to 46.1 µM), hits mostly activators; hit rate 2.8% among 210,000; AID 1458; further: nearly all actives have a fitted effect of over 55% in size
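HEK293 cells carry an SMN2 […]–luciferase reporter in which exon 7 inclusion puts luciferase in frame. Cells were plated 10-12 h before compound addition, then incubated 30-36 h at 37C. ONE-Glo luminescence was read; sodium butyrate at 4.5 mM final served as control.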
ELG1 genotox – inducers of genotoxicity in HEK293T ELG1-luciferase cells; HEK293T ELG1-luciferase reporter, luminescence, 16 h; Potency, µM (top dose mostly 46 µM), most hits filed as activators; hit rate 1.3% among 330,000; AID 504466; further: nearly all actives have a fitted effect of over 60% in size
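Genotoxic stress is detected as increased luminescence from luciferase-tagged ELG1 in HEK293T cells, measured with ONE-Glo after a 16 hr treatment at 37 °C.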
FLuc modulator – inhibits or activates purified firefly luciferase, miR-21 counter-screen; purified FLuc, Km substrates, luminescence inhibition; AID 588342; Potency, µM (series often up to 57.5 µM), hits mostly inhibitors; hit rate 6.9% among 360,000; further: nearly all actives have a fitted effect of over 55% in size
Target sequence (P08659 whole entry, looked up): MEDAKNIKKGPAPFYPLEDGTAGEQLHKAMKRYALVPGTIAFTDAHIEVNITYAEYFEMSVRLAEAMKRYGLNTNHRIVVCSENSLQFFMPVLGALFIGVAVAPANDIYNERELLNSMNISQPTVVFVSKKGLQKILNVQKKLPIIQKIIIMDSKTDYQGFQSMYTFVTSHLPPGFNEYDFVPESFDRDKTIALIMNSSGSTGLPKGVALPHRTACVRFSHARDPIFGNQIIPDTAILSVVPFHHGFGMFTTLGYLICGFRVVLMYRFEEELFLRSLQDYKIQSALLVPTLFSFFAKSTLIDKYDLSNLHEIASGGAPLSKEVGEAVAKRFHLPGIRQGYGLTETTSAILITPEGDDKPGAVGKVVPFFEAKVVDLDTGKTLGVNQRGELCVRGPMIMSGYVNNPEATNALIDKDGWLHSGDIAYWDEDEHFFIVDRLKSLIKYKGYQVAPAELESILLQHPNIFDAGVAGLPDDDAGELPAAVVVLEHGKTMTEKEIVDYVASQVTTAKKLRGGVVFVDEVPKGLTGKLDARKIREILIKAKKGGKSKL
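Biochemical qHTS of compounds, final roughly 60 µM downward over six points, against 10 nM purified firefly luciferase using Km concentrations of substrates (10 uM D-luciferin, 10 uM ATP) in Tris acetate pH 7.5 buffer; luminescence output.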
Rab9 prom act – Rab9 promoter activation; Huh7 Rab9 promoter-luciferase reporter, luminescence, 24 h; Potency, µM (highest dose often 9.22 µM), most hits filed as activators; hit rate 2.8% among 320,000; further: nearly all actives have a fitted effect of over 60% in size
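Luminescence read-out: Huh7 cells stably expressing Rab9-luciferase, treated 24 h with compound at 37 °C, then lysed with luciferase reagent for 10 min at ambient before reading.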
Numbers stand for hits; - = inactive; ? = inconclusive; . = no result shown; [ ] = another dose, or the depositor's remark. The call rests on the fitted dose curve; in most records, active means well fitted curve in the direction sought with a large enough effect; inconclusive means small, poorly fitted or top-dose-only effect, or another doubt; inactive means no such curve, though single readings can be large; an effect the other way counts as inactive or inconclusive.

SMILES | ELG1 repair inh | NPC1 promoter act | SMN2 splice up | ELG1 genotox | FLuc modulator | Rab9 prom act
CC(=O)Nc1cccc(C(=O)/C=C/c2ccc(C)cc2)c1 | - | - | - | - | 4.78µM | -
COc1ccc(NS(=O)(=O)c2cccc(NC(=O)c3cnccn3)c2)cc1Br | 18.3µM | - | - | - | - | -
CCc1ccccc1N(CC)C(=O)C1CCN(c2ncnc3c2nc2n3CCCCC2)CC1 | 15µM | - | . | - | - | -
O=C(N/N=C/c1c(O)n(-c2ccccc2Cl)c(=O)c2ccccc12)C1COc2ccccc2O1 (configuration not stated) | ? | - | - | - | - | -
Cc1cccc2nc(CSc3ncccc3C(=O)O)cn12 | - | - | - | - | 27µM | -
CC(=O)N1CCc2cc(S(=O)(=O)NC(Cc3ccccc3)C(=O)Nc3ccc(C)cc3C)ccc21 (configuration not stated) | . | . | - | . | - | .
Cc1ccc(N=Cc2nc(-c3ccco3)oc2O)cc1 | ? | - | - | ? | 4.3µM | -
CC(C)C(=O)Nc1cccc(C(=O)Nc2nnc(C(C)(C)C)s2)c1 | - | - | - | - | 13µM | -
CN(C)C(=O)c1ccc(-c2cncnc2NCCN2CCOCC2)cc1 | . | . | - | . | . | .
CC(=O)Nc1ccc(NC(=O)C2CCCCC2C(=O)O)cc1 (configuration not stated) | - | - | - | - | - | -
Cc1ccc(C2C3=C(CC(C)(C)CC3=O)N(CCN3CCOCC3)C3=C2C(=O)CC(C)(C)C3)cc1 | - | - | - | - | - | 3.55µM
C[C@@H](C(=O)NCCF)[C@H]1C[C@]1(C)[C@H](NC(=O)OCc1ccccc1)c1ccccc1 | . | . | - | . | . | .
O=C(CSc1nnc(COc2ccc(Cl)cc2)o1)Nc1ccc(N2CCOCC2)cc1 | - | - | . | - | - | -
O=C(O)[C@H](Cc1c[nH]c2ccccc12)Nc1ncccc1[N+](=O)[O-] | - | - | . | - | - | -
COc1ccc(NC(=O)Cn2nnc(C(=O)NCc3cccs3)c2N)cc1 | ? | - | - | ? | - | -
CC(C)(C)c1ccc(OCc2ccc(C(=O)Nc3cccnc3)o2)cc1 | ? | 0.447µM | . | ? | 15.1µM | 0.355µM
COc1cc(/C=C/c2ccccc2)oc(=O)c1 | . | . | 8.91µM | . | . | .
COc1ccc(Nc2nnc(SCC(=O)N3CC(=O)Nc4ccccc43)s2)cc1 | - | - | . | - | 8.5µM | -
c1ccc(-c2n[nH]c(-c3ccccn3)n2)cc1 | ? | 2µM | 11µM | ? | 12µM | 3.5µM
Cc1ccc2nc(-c3sc4nc(C)ccc4c3N)[nH]c2c1 | ? | 3.2µM | 2.2µM | ? | 1.2µM | 3.2µM
COc1ccc(-c2cnnc(N/N=C/c3ccc(O)c(OC)c3)n2)cc1 | 20.6µM | - | 12.6µM | - | 1.2µM | -
COc1ccc(/C=C/C(=O)c2cc(Cl)cc(Cl)c2O)c(OC)c1 | - | - | . | - | ? | -
O=c1oc2ccccc2nc1/C=C(\O)c1ccc(Br)cc1 | ? | - | . | - | 24µM | -
Cc1ccc(-c2nc3ccc(C(=O)O)cc3nc2-c2ccc(C)cc2)cc1 | ? | - | - | - | - | -
S=C(Nc1cccc(Cl)c1)NC1CCCCC1 | - | - | - | - | ? | -
SMILES | ELG1 repair inh | NPC1 promoter act | SMN2 splice up | ELG1 genotox | FLuc modulator | Rab9 prom act
C/C(=N/OC(=O)c1ccc(F)cc1)c1ccc(C)cc1 | ? | - | - | - | 0.67µM | -
COc1ccc(-c2c(C#N)c(SCC(=O)Nc3ccc(C)c(C)c3)nc(C)c2C(=O)Nc2ccc(Cl)cc2)cc1 | . | . | - | . | - | .
C/C(=N/NC(=O)c1ccccc1)C(=O)O | ? | 3.55µM | . | ? | 3.38µM | 3.55µM
Oc1ccc(-c2csc(-c3ccccc3)n2)cc1O | ? | - | ? | ? | 15µM | -
O=[N+]([O-])c1ccccc1NCCNS(=O)(=O)c1ccc(Cl)cc1 | - | - | -[1.84 µM] | - | - | -
O=C(Nc1ccccc1C(=O)O)c1cc(S(=O)(=O)Nc2cccc(F)c2)ccc1Cl | - | - | . | - | - | -
COc1ccc(/C=C/c2nc3ccccc3n2Cc2ccccc2OC)cc1 | ? | 3.16µM | 7.94µM | ? | 0.849µM | ?
Cc1ccc2[nH]c(O)c(N=Nc3ccccc3C)c2c1 | - | ? | . | - | ? | -
COc1cc(NC(=O)C2=C(C)OCCS2)c(Cl)cc1C(=O)NCCN(C)C | - | - | . | - | - | -
CC(C)CC(=O)Nc1nnc(S(=O)(=O)N(C)Cc2ccc(Cl)cc2)s1 | . | . | . | . | - | .
Cc1ccc(-c2nc(N/N=C/c3ccncc3)c3ccccc3n2)cc1 | ? | ? | - | ? | 0.076µM | 2µM
O=C(NCCS(=O)(=O)N1CCN(c2ccccc2F)CC1)c1ccc(Cl)cc1 | - | - | . | - | - | -
O=C(O)CCc1nc(-c2ccccc2Cl)no1 | - | - | - | - | - | -
CC(C)(C)c1ccc(NC(=O)c2ccccc2)c([N+](=O)[O-])c1 | ? | 0.447µM | - | - | 4.26µM | 0.501µM
COc1ccc(CCN(C)C(=O)c2cc(-c3ccccc3)nc3ccccc23)cc1OC | ? | - | . | - | 15.1µM | -
CCC(C)(C)c1nnc(NC(=O)c2cccc([N+](=O)[O-])c2)s1 | ? | - | ? | - | 19µM | -
COC(=O)c1ccc(-n2nnc(-c3nc(-c4ccccc4Cl)no3)c2C)cc1 | . | . | . | . | - | .
COc1ccc(N(CC(=O)NCCC2=CCCCC2)S(=O)(=O)c2c(C)[nH]c(=O)[nH]c2=O)cc1 | - | - | . | - | - | -
CCOc1ccc(S(=O)(=O)N2CCC(C(=O)NCc3cccnc3)CC2)cc1 | - | - | . | - | - | -
O=C(Nc1ccncc1)c1cccc(F)c1 | - | - | - | - | - | -
O=C(NCc1cccs1)Nc1ccc2c(c1)OCO2 | ? | ? | 14µM | ? | 17µM | 3.5µM
Cc1ccccc1-n1ccnc1SCC(=O)Nc1cccc(S(=O)(=O)NC2=NCCC2)c1 | - | . | . | - | . | .
S=c1[nH]cnc2sc(-c3ccccc3)cc12 | ? | - | . | - | 11µM | ?
Cn1c(=O)c2c(nc(N3CCCCC3)n2CCSc2nc3ccccc3s2)n(C)c1=O | - | - | - | - | - | -
CCc1ccc(NC(=O)C2=C(C)C(=O)OC23CCCCC3)cc1 | . | . | - | . | - | .
Cc1cc(Cl)ccc1OCC(=O)Nc1ccccc1CO | ? | - | - | ? | 21µM | -
